A selection: hits, their analogues and other compounds. The true share with any hit is near 2.3%.
MEKK2wt PB1 HTS = raises or lowers MEK5 binding to wildtype human MEKK2 PB1 domain; bead flow cytometry, Alexa488-MEK5 binding to MEKK2 WT; actives lie on both sides; AID 1531; Q9Y2U5; binding response (% of control), % at 10 µM; 290,000 tested, 1.1% active; in the data active = binding response below about 67% or above about 130%
MEKK3 PB1 HTS = modulators (inhibitors or enhancers) of MEK5 binding to human MEKK3 PB1 domain; Q99759; bead-based flow cytometry, Alexa488-MEK5 binding to MEKK3; actives lie on both sides; 0 = blocked by unlabeled MEK5, 100 = vehicle; binding response (% of control), % at 10 µM; 290,000 tested, 1.4% active;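 active = binding response more than 3 SD above or below the average of its plate-row segment, actives on both sides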;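 note: Alexa488 bead fluorescence after subtracting the streptavidin-only scavenger bead signal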
UBC13 inh = inhibitors of human UBC13 polyubiquitin chain formation; P61088; TR-FRET; inhibition, % at 20 µM; 330,000 tested, 0.47% active; in the data active = inhibition above about 45%, passing the limit was not always enough
Target sequence (P61088 whole entry, looked up): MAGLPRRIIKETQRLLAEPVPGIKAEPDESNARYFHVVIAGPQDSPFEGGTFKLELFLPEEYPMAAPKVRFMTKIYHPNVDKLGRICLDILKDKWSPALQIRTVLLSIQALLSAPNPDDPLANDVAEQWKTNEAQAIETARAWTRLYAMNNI
MEKK2mut PB1 HTS = signal of MEK5 binding to mutant human MEKK2 PB1 domain; bead flow cytometry, Alexa488-MEK5 binding to MEKK2 mutant; 290,000 tested, 0.35% active; percent response, % at 10 µM; in the data active = percent response above about 24%, passing the limit was not always enough
MEKK2wt confirm = raises or lowers MEK5 binding to wildtype human MEKK2, retest | shares compounds with MEKK3 PB1 HTS | bead flow cytometry, Alexa488-MEK5 binding to MEKK2 WT; actives lie on both sides | binding response (% of control), % at 10 µM | 5,900 tested, 2.4% active | AID 1892; in the data active = binding response below about 16% or above about 210%; inactive = in between
MEKK2mut confirm = signal of MEK5 binding to mutant human MEKK2, retest; shares compounds with MEKK3 PB1 HTS; bead flow cytometry, Alexa488-MEK5 binding to MEKK2 mutant; percent response, % at 10 µM; 5,900 tested, 2% active; AID 1893; in the data active = percent response mostly above about 71%, no sharp cut-off; inactive = mostly below about 38%;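 note: higher means compound restores mutant binding toward wildtype level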
MEKK3 confirm = MEKK3-MEK5 PB1 inhibition, single concentration confirmation; 5,900 tested, 1.8% active; binding response (% of control), % at 10 µM; AID 1894; shares compounds with MEKK3 PB1 HTS; bead flow cytometry, Alexa488-MEK5 binding to MEKK3; stronger effect = lower value;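 active = binding response below 72% of control, or above a set upper limit, though filed actives all read lower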;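 note: 100% = DMSO only wells and 0% = binding blocked by excess unlabeled MEK5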
Numbers without * were called inactive; · = not tested or not shown; [ ] = dose if it differs, or a comment.

SMILES	MEKK2wt PB1 HTS	MEKK3 PB1 HTS	UBC13 inh	MEKK2mut PB1 HTS	MEKK2wt confirm	MEKK2mut confirm	MEKK3 confirm
O=C(NNC(=O)C1CCN(S(=O)(=O)c2ccc(Cl)cc2)CC1)c1ccc(Cl)cc1	109	111	29	4	·	·	·
Cc1ccc(NC(=O)C(OC(=O)c2ccccc2Cl)c2ccccc2)cc1Cl (configuration not stated)	98	88	-2	-4	·	·	·
CCOC(=O)c1cnc2cc(C)nn2c1C	87	74*[inhibitor]	-5	-10	102	10	101
O=C(/C=C/c1ccc(Br)o1)NC(c1ccccc1)c1ccccc1	102	140*	5	1	97	-5	102
Cc1ccc(CN2CC(C(=O)N3CCN(S(=O)(=O)c4c(F)cccc4F)CC3)CC2=O)cc1 (configuration not stated)	·	·	3	·	·	·	·
Cc1ccc(OCC(O)Cn2c(=N)n(CCN3CCCCC3)c3ccccc32)cc1 (configuration not stated)	145*	105	12	4	130	10	102
COC(=O)C1=C(C(=O)OC)[C@@H]2N(Cc3ccccc3)c3ccccc3[C@@]23C[C@@H](C(=O)OC)N=C3N1	141*	124	13	3	103	-3	99
CC1CCc2sc(C(=O)N(C)CC(=O)Nc3ccc(N4CCOCC4)cc3)cc2C1 (configuration not stated)	106	103	4	5	·	·	·
CC(=O)c1ccc(NC(=O)C(C)OC(=O)c2ccc(Br)o2)cc1 (configuration not stated)	·	·	2	·	·	·	·
COc1ccc(NC(=O)CCC(=O)OCC(=O)c2ccc(Oc3ccc([N+](=O)[O-])cc3)cc2)cc1	105	113	-12	1	·	·	·
c1ccc(CCNc2ccnc3cc4ccccc4cc23)cc1	210*	104	·	97*	202	58	103
Nc1cc(=O)[nH]c(SCC(=O)Nc2cc(S(=O)(=O)N3CCCCC3)ccc2Cl)n1	·	·	-12	·	·	·	·
COc1ccc(C(CNC(=O)Cc2ccccc2F)N2CCCCC2)cc1 (configuration not stated)	113	131*	-8	-1	108	-1	103
Cc1nc2ccccc2c(=O)n1NC(=O)CCC(=O)O	105	101	-7	1	·	·	·
Cc1onc(-c2c(F)cccc2Cl)c1C(=O)O/N=C(\N)c1ccc([N+](=O)[O-])o1	102	102	-10	6	·	·	·
CC1CCN(C(=O)c2cc(S(=O)(=O)N3CCOCC3)ccc2N2CCCC2)CC1	·	·	-14	·	·	·	·
Cc1c2cnn(CC(=O)NCCCN3CCCCC3C)c(=O)c2c(C)n1Cc1ccccc1 (configuration not stated)	145*	101	29	28*	130	21	104
Cc1ccccc1OCCC(=O)N1CCN(S(=O)(=O)c2ccc(Br)cc2)CC1	·	·	1	·	·	·	·
COc1ccc(C)cc1Nc1n[n+](-c2ccccc2)c(-c2cc(OC)c(OC)cc2Br)s1	134*	103	38	26*	154	40	109
c1ccc(COc2ccccc2CNc2nn[nH]n2)cc1	72	67*[inhibitor]	-3	-9	103	-1	103
CCOC(=O)c1c(C)n(C)c2cc(-c3ccc(C)cc3)c(O)cc12	105	131*	-9	0	103	1	103
CCOc1ccc(NC(=O)COc2ccc3c(c2)CCC3)cc1OC	·	·	-3	·	·	·	·
COc1ccc(NC(=O)C2CCCN(CCCc3ccccc3)C2)cc1OCC(C)C (configuration not stated)	139*	110	17	19	109	3	98
Cc1c(NS(=O)(=O)c2ccccc2)c(=O)n(-c2ccccc2)n1C	124	126*	2	7	92	-8	97
COc1ccc(C#Cc2ccc3c(=O)c4ccccc4n(C)c3c2)cc1	79	97	-3	-5	·	·	·
SMILES	MEKK2wt PB1 HTS	MEKK3 PB1 HTS	UBC13 inh	MEKK2mut PB1 HTS	MEKK2wt confirm	MEKK2mut confirm	MEKK3 confirm
COc1ccc(N=C2S/C(=C\c3ccc(N4CCOCC4)o3)C(=O)N2CCc2c[nH]c3ccccc23)cc1	161*	107	-90	99*	88	-25	91
CN(CC(=O)NCCc1ccc(S(N)(=O)=O)cc1)CC(=O)Nc1ccccc1C(F)(F)F	·	·	-8	·	·	·	·
COc1ccc(-c2cc(-c3nnc(COC(=O)CC4CCCC4)o3)c3ccccc3n2)cc1OC	93	135*	10	0	95	-9	99
O=C(O)CCC(=O)N1CCN(c2cccc(Cl)c2)CC1	90	94	5	0	·	·	·
O=C(Nc1cccnc1)c1ccc(CN2CCc3ccccc3C2)cc1	103	102	-5	2	·	·	·
Cc1cc(-c2n[nH]c(=S)n2/N=C/C=C/c2ccccc2)n[nH]1	105	153*	-9	0	103	10	105
COc1ccc(-c2nc(CSCC(=O)NCCCN3CCCC3=O)c(C)o2)cc1OC	94	98	-4	0	·	·	·
COc1cc(/C=C/C(=O)C2C(=O)C=C(C)OC2=O)cc(OC)c1O (configuration not stated)	117	135*	-12	3	104	-4	100
O=C(O)C1C2C=CC(C2)C1C(=O)Nc1ccc(Cl)c(Cl)c1 (configuration not stated)	104	103	-12	26*	96	-1	98
CCCCC(CC)Cn1c(N)c(C#N)c2nc3ccccc3nc21 (configuration not stated)	183*	118	1	54*	100	-1	105
Cc1cc(C)nc(-n2nc(C)c(Br)c2Nc2ccc(Br)cc2)n1	95	100	2	1	·	·	·
O=S(=O)(NCc1ccccc1)[C@@H]1CC2C=CC1C2 (some centres not stated)	·	·	-10	·	·	·	·
Cc1[nH]nc2c1C1(CCC3(CC1)OCCO3)C(C#N)=C(N)O2	-3.0*[inhibitor]	1.0*[inhibitor]	6	-20	104	12	103
CC(NC(=O)C(=O)N/N=C/c1ccccc1)c1ccccc1 (configuration not stated)	707*	121	-10	564*	103	6	102
COc1ccc2nc(NC(=O)CCNC(=O)c3ccccc3Cl)sc2c1	97	103	44	-1	·	·	·
Cc1ccc(S(=O)(=O)NCC(c2cccnc2)N2CCc3ccccc32)cc1 (configuration not stated)	103	96	3	-3	·	·	·
O=C(CNC(=O)c1ccco1)NNC(=O)c1n[nH]c(=O)c2ccccc12	·	·	3	·	·	·	·
Cc1nc(SCC(=O)NCCN2C(=O)CSC2=O)nc(C)c1C	·	·	0	·	·	·	·
COc1ccc(N2CCN(C(=O)CN(Cc3ccccc3)S(C)(=O)=O)CC2)cc1	64	55*[inhibitor]	-2	-22	111	13	106
O=S(=O)(c1cccc(C(F)(F)F)c1)N1CCN(CC(O)COCc2ccccc2)CC1 (configuration not stated)	·	·	-12	·	·	·	·
Cc1nc(N)sc1-c1csc(Nc2ncccn2)n1	50	35*[inhibitor]	·	-15	46	-29	43*
COc1ccc(C(=O)CSc2nnc3n2CCCN3C(=O)Nc2ccccc2)cc1	96	96	-1	-1	·	·	·

Assay outcomes: PubChem BioAssay, several laboratories
